Measured values reported in PubChem BioAssay (Tox21).
Results filed as inconclusive are left out. Calls of active or inactive are those of the source. Calls come from the whole dose curve; as a rule, active = well fitted cell-killing curve with a large enough effect in the repeat runs; inconclusive = weak or mixed curves, or effect the other way; inactive = flat fitted curve, though single readings scatter.

Experiment: cAMP Responsive Elements (CRE) small molecule antagonists, cell-based qHTS assay: qHTS cell viability counter screen (AID 2060913); note: nearly all actives have a fitted effect of over 40% in size
Conditions: CRE-bla HEK293T viability, CellTiter-Glo luminescence, 5 h; series mostly up to 92.4 µM; viability change, negative = cytotoxic: at the top concentration
Source text: U.S. Tox21 Program National Center for Advancing Translational Sciences [NCATS] Division of Preclinical Innovation [DPI] U.S. Environmental Protection Agency [EPA] National Institutes of Environmental Health Sciences [NIEHS] National Toxicology Program [NTP] U.S. Food and Drug Administration [FDA] Tox21 Assay Overview: CREB (cyclic-AMP Responsive Element Binding Protein) is a cellular transcription factor. It binds to certain DNA sequences called cAMP Responsive Elements (CRE) and regulates the transcription of the genes. […] This cell line can be used to find agonists/antagonists of the cyclic AMP signaling pathway. The activation of the report gene under culture conditions can be detected by fluorescence intensity. This cell line has been used to screen the Tox21 10K compound library to identify agonists that induce oxidative stress. The cytotoxicity of the Tox21 compound library against the CRE-bla cell line was tested in parallel by measuring the cell viability using CellTiter-Glo assay (Promega, Madison, WI) in the same wells.
Tox21 Assay Protocol Summary: CRE-bla Hek 293T cells were suspended in assay medium (DMEM containing 10% dialyzed FBS, 0.1 mM NEAA, 1 mM sodium pyruvate and 25 mM HEPES) and dispensed at 2,000 cells/4 uL /well into 1536-well black wall/clear bottom plates using a Multidrop Combi (ThermoFisher Scientific, Waltham, MA) dispenser. After the assay plates were incubated at 37 C/5% CO2 for 18 hrs, 23 nL of compounds dissolved in DMSO, positive controls or DMSO only was transferred to the assay plate by a pintool workstation (Kalypsys, San Diego, CA), followed by addition of 1 uL of 1.25uM NKH477 (0.25 uM as final concentration) in assay medium using a Flying Reagent Dispenser (Aurora Discovery, San Diego, CA). The plates were incubated at 37 C and 5% CO2 for 3 hrs. Then 1 uL of LiveBLAzer B/G FRET substrate (Invitrogen, Carlsbad, CA) was added to each well using Bioraptr Flying Reagent Dispenser (FRD, Aurora Discovery, San Diego, CA). The plates were incubated at room temperature for 2 h, then fluorescence intensities were measured using an Envision plate reader (PerkinElmer, Shelton, CT) at Excitation 405nm, Emission 460nm and 530nm. The % activity was determined from the ratio of 460nm/530nm. For cell viability readout that measures cytotoxicity, 4 uL /well of CellTiter-Glo reagent was added into the assay plates using Bioraptr FRD. After 30 min incubation at room temperature, the luminescence intensity in the assay plates was measured using a ViewLux (PerkinElmer, Shelton, CT) plate reader.
% is set by controls: 0 for no effect and ±100 for the full control effect.

Row | SMILES | viability change, negative = cytotoxic | Potency
1 | CC(C)CCOC(=O)c1ccc(N(C)C)cc1 | 1.53% [at 42.5 µM] (inactive) | 
2 | N#CCCOCCC#N | 14.1% (inactive) | 
3 | Oc1c(Cl)cc(Cl)c2cccnc12 | 3.07% [at 42.5 µM] (inactive) | 
4 | CCNC(=O)C(C)OC(=O)Nc1ccccc1 (stereo not given) | -8.01% (inactive) | 
5 | O=C1O[C@H](CO)[C@@H](O)[C@H](O)[C@H]1O |  | inactive
6 | CC1=CC(C)C(C=O)C(C)C1 (stereo not given) | 10.9% (inactive) | 
7 | Nc1[nH]c(=O)ncc1F | 4.21% [at 42.5 µM] (inactive) | 
8 | CN(C)CCN1CCN(c2cccc(Cl)c2)C1=O | 6.11% [at 42.5 µM] (inactive) | 
9 | c1cnc(N2CCN(Cc3ccc4c(c3)OCO4)CC2)nc1 | 0.145% [at 42.5 µM] (inactive) | 
10 | O=C(/C=C/C=C/c1ccc2c(c1)OCO2)N1CCCCC1 |  | inactive
11 | CCCCCCCCCCCC(=O)OC[C@@H](O)[C@H]1OC[C@H](OCCO)[C@H]1OCCO | -0.0809% (inactive) | 
12 | Cc1ccccn1 | 1.97% (inactive) | 
13 | CC1=C(/C=C/C(C)=C/C=C/C(C)=C/C(=O)O)C(C)(C)CCC1 |  | inactive
14 | CCCCCCCCCCCCOCCO |  | inactive
15 | C=CCc1ccccc1OCC(O)CNC(C)C (stereo not given) | -0.389% [at 42.5 µM] (inactive) | 
16 | O=C(O)/C=C/C(=O)O |  | inactive
17 | O=CCc1ccccc1 |  | inactive
18 | C/C=C/c1ccc(OCC)c(O)c1 |  | inactive
19 | CC1=NN(c2cc(Cl)c(S(=O)(=O)O)cc2Cl)C(=O)C1N=Nc1ccc(S(=O)(=O)O)cc1 (stereo not given) | -4.96% (inactive) | 
20 | O[C@@H]1CO[C@H]2[C@@H]1OC[C@@H]2O | 6.85% [at 42.5 µM] (inactive) | 

Row | SMILES | viability change, negative = cytotoxic | Potency
21 | COc1ccc(-c2cc(=S)ss2)cc1 | -2.35% [at 42.5 µM] (inactive) | 
22 | CC(N)CCCC(C)(C)O (stereo not given) | -1.68% [at 42.5 µM] (inactive) | 
23 | Cc1cccc(C)c1NC(=O)C(C)N (stereo not given) | -1.14% [at 42.5 µM] (inactive) | 
24 | SC1CCCC1 | -1.11% (inactive) | 
25 | CCCCOCCOCCOCCCC | 0.209% (inactive) | 
26 | CCN(Cc1cccc(S(=O)(=O)O)c1)c1ccccc1 | -4.56% (inactive) | 
27 | C=C[Si]1(C)O[Si](C)(C=C)O[Si](C)(C=C)O[Si](C)(C=C)O1 (stereo not given) | -0.399% (inactive) | 
28 | CCOCCC(=O)OCC | -2.56% (inactive) | 
29 | COc1cc(NC(=O)CC(C)=O)c(OC)cc1Cl |  | inactive
30 | C=C(C)C(=O)OCCNC(C)(C)C | 5.85% (inactive) | 
31 | Fc1ccc(C(c2ccc(F)cc2)N2CCNCC2)cc1 | -0.979% [at 42.5 µM] (inactive) | 
32 | OCCN(CCO)c1cccc(Cl)c1 | -1.89% (inactive) | 
33 | CN(C)Cc1cc(C(C)(C)C)c(O)c(C(C)(C)C)c1 | -7.49% (inactive) | 
34 | CC(=O)OCCOC(C)=O |  | inactive
35 | O=C1C(=O)c2ccccc2C(O)=C1C1CCC(c2ccc(Cl)cc2)CC1 (stereo not given) | -0.361% [at 42.5 µM] (inactive) | 
36 | O=C(O)c1ccco1 | 10.2% (inactive) | 
37 | CC(=O)OCC(C)OC(C)=O (stereo not given) | -5.59% (inactive) | 
38 | COc1cc2c(cc1N)oc1ccccc12 | -2.13% (inactive) | 
39 | C[C@@H]1C[C@H]2O[C@@]3(O[C@@H]2C(C)(C)O)[C@H](O)[C@@]2(C)[C@@H]4CC[C@H]5C(C)(C)[C@@H](O[C@@H]6OC[C@@H](O)[C@H](O)[C@H]6O)CC[C@@]56C[C@@]46CC[C@]2(C)[C@@H]13 | -4.01% [at 42.5 µM] (inactive) | 
40 | C[CH2][Ge]([Cl])([CH2]C)[CH2]C | -2.35% (inactive) | 
